Compound activity as filed in PubChem.
L3MBTL1 block: inhibitors of human L3MBTL1; AID 485360; 230,000 tested, 0.66% active; Potency, µM (highest dose often 57.1 µM), for the others: at the highest dose activity, negative = inhibition, usual class: inhibitors; Q9Y468; AlphaScreen L3MBTL1–H3K9me1 peptide binding; note: % is set by controls: 0 for no effect and ±100 for the full control effect; nearly all actives have a fitted effect of over 60% in size
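AlphaScreen assay: L3MBTL1 (50 nM final) was preincubated 30 min at room temperature with biotinylated H3(1-15)K9me1 peptide (75 nM final), then 30 min with library compounds; streptavidin donor and nickel chelate acceptor beads (10 ug/mL final) added, 30 min dark.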
HP1b binding inh: inhibitors of HP1-beta chromodomain binding to methylated histone tails; P83916; Potency, µM (highest dose often 114 µM), for the others: at the top dose activity change, negative = inhibition, usual class: inhibitors; AID 540317; AlphaScreen HP1-beta / biotin-H3K9me3 peptide binding; 390,000 tested, 0.56% active; note: nearly all actives have a fitted effect of over 70% in size
Target sequence (P83916 whole entry, looked up): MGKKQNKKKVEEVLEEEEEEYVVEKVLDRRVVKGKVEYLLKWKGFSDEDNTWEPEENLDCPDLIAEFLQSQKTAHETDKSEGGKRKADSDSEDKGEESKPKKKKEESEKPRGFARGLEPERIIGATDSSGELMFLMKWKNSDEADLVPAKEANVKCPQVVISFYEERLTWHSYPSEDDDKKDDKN
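Compound inhibition of the preformed complex between 50 nM HP1-beta and 50 nM biotinylated H3K9me3 peptide was read by AlphaScreen. Buffer was PBS pH 7.4 with 0.01% Tween-20. Incubations ran 30 min at room temperature, with 10 ug/mL donor/acceptor beads.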
BAZ2B block: blocks human BAZ2B; Q9UIF8; AlphaScreen BAZ2B-H3K14Ac peptide displacement; Potency, µM (doses to about 114 µM), for inactives: at the highest dose activity change, negative = inhibition, hits mostly inhibitors; 360,000 tested, 4.4% active; AID 504333; note: % is set by controls: 0 for no effect and ±100 for the full control effect; nearly all actives have a fitted effect of over 60% in size
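Complex of BAZ2B and biotin-H3K14Ac (50 nM apiece) forms over 30 min at RT, then faces library compounds up to 110 uM for another 30 min; AlphaScreen beads added, 20 min dark incubation, luminescence read.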
G9a inh: G9a (human) methyltransferase inhibition. Q96KQ7. G9a H3K9 monomethylation, AlphaScreen, 2 h. Potency, µM (highest dose often 102 µM), for inactives: top-dose activity, negative = inhibition, hits mostly inhibitors. 350,000 tested, 8.8% active. AID 504332; note: % is set by controls: 0 for no effect and ±100 for the full control effect; nearly all actives have a fitted effect of over 75% in size
Target sequence (Q96KQ7 913-1193 limits assumed): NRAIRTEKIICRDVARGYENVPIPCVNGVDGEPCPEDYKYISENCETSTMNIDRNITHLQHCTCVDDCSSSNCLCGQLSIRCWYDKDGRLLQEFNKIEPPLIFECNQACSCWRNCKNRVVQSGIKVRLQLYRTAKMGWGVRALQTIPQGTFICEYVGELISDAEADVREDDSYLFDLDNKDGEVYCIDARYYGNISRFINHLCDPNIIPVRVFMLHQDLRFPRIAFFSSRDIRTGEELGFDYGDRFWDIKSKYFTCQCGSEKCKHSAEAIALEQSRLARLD
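Enzyme 20 nM + cpd, 15 min RT; add b-H3K9 pep 500 nM / SAM 20 uM; 2 h RT; anti-H3K9me1 Ab 0.5 ug/mL + SA donor / anti-rabbit acceptor beads 20 ug/mL each, 10 min; AlphaScreen read.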
JMJD2A Tudor: JMJD2A Tudor domain (human) inhibition. 390,000 tested, 4.4% active. AlphaScreen JMJD2A-Tudor / H3K4me3 peptide binding. AID 504339. Potency, µM (doses to about 114 µM), for inactives: at the top dose activity change, negative = inhibition, hits mostly inhibitors. O75164; note: % is set by controls: 0 for no effect and ±100 for the full control effect; nearly all actives have a fitted effect of over 50% in size
Sfp PPTase inh: Sfp phosphopantetheinyl transferase inhibition | Potency, µM, without a hit: largest response in the series, negative = inhibition, hits mostly inhibitors | 310,000 tested, 3.5% active | AID 1490 | Biochemical Sfp PPTase activity, qHTS | Q9F4F7;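 note: the enzyme is Sfp with the accession as filed and its product quenches rhodamine fluorescence; 0% = enzyme reaction without inhibitor and -100% = no enzyme wells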
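Sfp 15 nM + cpd, 15 min RT; start w/ rhodamine-CoA 5 uM, BHQ-2-YbbR 12.5 uM (final); 50 mM Hepes pH 7.6, 10 mM MgCl2, 0.01% NP-40, 0.01% BSA; read 525/598 nm at 0 and 30 min.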
The depositor's hits bear a star; ? = inconclusive; · = not tested or not shown; [ ] = another dose, or the depositor's remark. The list is not random: actives were taken first. Their share in the collection is about 12%. Calls come from the whole dose curve; as a rule, active = well fitted curve in the direction sought with a large enough effect; inconclusive = small, poorly fitted or top-dose-only effect, or another doubt; inactive = no such curve, though single readings can be large; an effect the other way counts as inactive or inconclusive. Potency is the fitted concentration of half-maximal effect.

SMILES	L3MBTL1 block	HP1b binding inh	BAZ2B block	G9a inh	JMJD2A Tudor	Sfp PPTase inh
O=S(=O)(c1ccc2c(c1)OCCO2)N1CCN(S(=O)(=O)c2cccc3cccnc23)CC1	·	·	·	·	-13.0%	·
C=CCc1ccccc1OCC(O)CN1CCN(c2ccc(OC)cc2)CC1 (stereo not drawn)	-9.1%	?	50.1µM*	?	17.8µM*	-4.6%
CCOC(=O)C1=C(CSc2nc(-c3ccccc3)ccc2C#N)OC(N)=C(C#N)C1c1cccnc1 (stereo not drawn)	·	32.5%	0.8%	39.8µM*	-19.3%	56.2µM*
CCOC(=O)CN1NC2(CCCCCCC2)NC1=S	-1.8%	40.6%	-20.7%	2.24µM*	28.2µM*	39.8µM*
CC1CN(C2=NC(=O)/C(=C3/C(=O)N(Cc4ccc(F)cc4)c4ccccc43)S2)CC(C)O1 (stereo not drawn)	-16.9%	?	?	·	-32.9%	39.8µM*
O=C(Cn1cnc2sc(-c3ccccc3)cc2c1=O)NCc1ccco1	?	8.91µM*	?	12.6µM*	3.16µM*	31.6µM*
COc1ccc(OCCn2cncn2)cc1	·	-13.5%	56.2µM*	22.4µM*	7.94µM*	-2.6%
N[C@@H](CCCCNC(=O)CCCC[C@@H]1SC[C@H]2NC(=O)N[C@H]12)C(=O)O	·	·	·	·	·	-17.5%
O=c1c2c3c(sc2nc2n1CCCCC2)CCCCC3	2.7%	·	-3.2%	-33.2%[59 µM]	·	-11.1%
O=C(NCCCN1CCOCC1)c1cc(-c2ccc(F)cc2)nc2ccccc12	4.6%	29.8%	-2.6%	0.6%[12.7 µM]	9.1%	·
COc1cc(NC(C)C(=O)N2CC(C)OC(C)C2)cc(OC)c1 (stereo not drawn)	·	15.8µM*	39.8µM*	?	3.16µM*	-28.6%
Fc1ccc(-[n+]2nc(Nc3ccccc3)sc2-c2cccc(Cl)c2Cl)cc1	3.4%	17.0%	-36.2%	·	?	1.0%
COc1ccc(S(=O)(=O)N2CCC(N3CCN(Cc4ccccc4)CC3)CC2)cc1	·	?	25.1µM*	22.4µM*	5.62µM*	?
CCOC(=O)C(C(=O)c1ccccc1)[C@H](CCc1ccccc1)NC(=O)OC (stereo partly drawn)	·	·	·	·	·	3.7%
Cc1cccc(NC(=O)C(Cc2ccccc2)n2cccc2)c1C (stereo not drawn)	·	51.1%	3.3%	-5.2%[59 µM]	-0.4%	·
Cc1cc(=O)n(CC(=O)N2CCCCC2)c2c1c(C)nn2C	·	5.4%	-3.1%	16.0%[59 µM]	-21.7%	·
Cc1c(NC(=O)Nc2ccc(Cl)c(C(F)(F)F)c2)c(=O)n(-c2ccccc2)n1C	·	31.4%	4.4%	5.8%[59 µM]	4.8%	·
N#CCc1nn2c3c(cnc2c1C#N)C(=O)CCC3	?	-12.9%	-27.2%	44.7µM*	-22.0%	-18.2%
Cc1cc(/C=N/NC(=O)c2ccccc2F)c(C)n1-c1ccccc1	·	-7.3%	-37.4%	50.1µM*	-20.4%	1.8%
N[C@@H](CO)c1cn([C@@H](Cc2cc3ccccc3[nH]2)C(=O)N2CCNCC2)nn1	·	27.2%	50.1µM*	-5.9%[12.7 µM]	79.4µM*	9.4%
Cc1ccc(NC(=O)c2c(C)oc3c2C2=NCCN2C=N3)cc1F	·	18.2%	-15.3%	9.9%[59 µM]	-10.0%	·
CCOc1ccc(CN2CCNC(=O)C2CC(=O)N(C)CC2CCOCC2)cc1 (stereo not drawn)	·	52.2%	-6.1%	?	-16.3%	6.8%
Cc1ccccc1-c1nc(CS(=O)(=O)CC(=O)NCc2ccc3c(c2)OCO3)c(C)o1	1.4%	42.8%	-9.5%	50.1µM*	-15.6%	-0.4%
Cc1cc(C)c2nc(C)cc(N/N=C/c3ccc(O)cc3)c2c1	-7.1%	5.6%	39.8µM*	?	50.1µM*	?
Cc1sc2c(c1C)c(=O)n(-c1cccc(C(F)(F)F)c1)c(=O)n2Cc1ccc(F)cc1	·	17.6%	-2.4%	-20.2%[59 µM]	-7.5%	·
SMILES	L3MBTL1 block	HP1b binding inh	BAZ2B block	G9a inh	JMJD2A Tudor	Sfp PPTase inh
Cc1ccc(-c2nc(CCNC(=O)C(=O)Nc3ccc(C)c(Cl)c3)cs2)cc1	·	25.6%[57 µM]	-0.9%	5.4%[59 µM]	-3.9%	·
C=CCn1c(CSc2nc3ccccc3s2)n[nH]c1=S	33.6%	4.4%	10.3%	4.47µM*	50.1µM*	-7.2%
Oc1ccc2ccccc2c1CNc1ccccc1	·	-28.5%[57 µM]	·	·	?	·
Cc1cccc[n+]1C1C(c2ccccc2)C(C#N)=C(C(=C=[N-])C#N)NC1(O)C1CC1 (stereo not drawn)	-2.3%	-19.2%	-34.6%	39.8µM*	?	1.6%
O=C(NCCN1CCc2ccccc2C1)C1CC(=O)N(C2CCCC2)C1 (stereo not drawn)	21.1%	13.6%	?	-35.7%[0.0925 µM]	89.1µM*	6.1%
Cc1ccccc1NC(=O)c1cnc2sc(N3CCCC3)nn2c1=O	·	-15.3%	-6.1%	8.3%[59 µM]	-11.3%	·
Cc1ccc(C(=O)Nc2nc(-c3ccc([N+](=O)[O-])cc3)cs2)o1	-5.7%	29.3%	-33.9%	0.0%[59 µM]	-5.6%	-3.2%
CCOC(=O)C(C)Oc1ccc2c(-c3cccc([N+](=O)[O-])c3)cc(=O)oc2c1 (stereo not drawn)	-6.0%	6.5%	-12.7%	35.5µM*	-25.1%	-6.2%
CCOC(=O)CN1C(=O)S/C(=C/c2ccco2)C1=O	-2.1%	23.6%	?	?	2.8%	27.8%
Cc1cc(NCCCN2CCOCC2)n2nc(C)c(-c3ccccc3)c2n1	4.5%	-14.3%	13.9%	-6.9%	-32.4%	1.0%
CCN1CCN(C(c2ccc(C(F)(F)F)cc2)c2ccc3cccnc3c2O)CC1 (stereo not drawn)	·	?	28.2µM*	2.51µM*	50.1µM*	-22.5%
Cc1ccc(C)c(NC(=O)Cn2c(=O)n(CCC(C)C)c(=O)c3cccnc32)c1	·	81.7%	6.7%	7.6%[59 µM]	6.5%	·
CCc1ccccc1NC(=O)CSc1ncc(S(=O)(=O)c2ccccc2)c(=O)[nH]1	·	25.5%	-0.3%	-1.4%[59 µM]	-4.4%	·
CC(=O)C1=C(Nc2ccc(C)cc2)CC(C)(O)C(C(C)=O)C1c1ccco1 (stereo not drawn)	·	2.0%	79.4µM*	-8.0%[12.7 µM]	-15.7%	16.3%
CCOC(=O)C1CCN(C2=NC(=O)/C(=C/c3ccc(OC)c(OC)c3)S2)CC1	·	-0.5%	-21.8%	39.8µM*	-20.7%	-8.3%
COc1cc(C(=O)NC2CC(=O)N(c3cccc(F)c3)C2)cc(OC)c1OC (stereo not drawn)	·	25.9%	2.7%	11.7%[59 µM]	-7.8%	·
COC(=O)C1=C(C)N(CCc2ccc(OC)c(OC)c2)C(=O)/C1=C\N(C)C	·	45.8%	-3.3%	44.7µM*	-5.5%	-23.3%
COc1ccc(CCN(C)C(=O)CN2C(=O)c3ccccc3S2(=O)=O)cc1OC	-0.6%	?	-1.5%	?	79.4µM*	-1.3%
COc1ccc(C(=O)CSc2ncnc3nc[nH]c23)cc1	8.7%	30.1%	-15.7%	-40.8%	-11.4%	32.2%
CCN1CCN(C(C)C(=O)Nc2c(C)n(C)n(-c3ccccc3)c2=O)CC1 (stereo not drawn)	-1.5%	?	50.1µM*	11.2µM*	7.94µM*	?
